Test results published in PubChem BioAssay (EPA / NIEHS).
Results filed as inconclusive are left out. A structure can be active in one record and inactive in another. The source made the active and inactive calls. The calls were made as follows: active = hit-call score of the fitted dose curve at least 0.9, where 1 is the maximum; inconclusive = response in the unintended direction; inactive = score below 0.9.

biological target: Peroxisome proliferator-activated receptor gamma (Homo sapiens) (UniProt P37231); assay: NVS_NR_hPPARg: NovaScreen (NVS) Nuclear Receptor Binding Assay for human Peroxisome Proliferator-activated Receptor gamma (PPARg) (AID 2283370)
Sequence (P37231 whole entry, looked up): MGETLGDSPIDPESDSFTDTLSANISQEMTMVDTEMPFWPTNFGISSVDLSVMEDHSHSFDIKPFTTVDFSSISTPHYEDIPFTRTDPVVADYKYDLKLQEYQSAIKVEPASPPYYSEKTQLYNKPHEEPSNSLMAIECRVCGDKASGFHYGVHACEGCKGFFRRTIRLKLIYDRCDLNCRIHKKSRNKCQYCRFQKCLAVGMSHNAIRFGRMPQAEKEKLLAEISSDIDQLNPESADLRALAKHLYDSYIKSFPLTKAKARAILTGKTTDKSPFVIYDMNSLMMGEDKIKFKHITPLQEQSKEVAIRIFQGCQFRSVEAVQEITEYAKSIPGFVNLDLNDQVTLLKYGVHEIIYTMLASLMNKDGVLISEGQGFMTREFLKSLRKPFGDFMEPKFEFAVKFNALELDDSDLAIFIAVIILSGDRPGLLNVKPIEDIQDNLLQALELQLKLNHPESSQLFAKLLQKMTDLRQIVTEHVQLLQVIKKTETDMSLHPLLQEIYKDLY
Method: NVS_NR_hPPARg is a biochemical, single-readout assay that uses extracted gene-proteins in a cell-free assay. Measurements were taken 2 hours after chemical dosing in a 384-well plate.NVS_NR_hPPARg is one of one assay component(s) measured or calculated from the NVS_NR_hPPARg assay. It is designed to make measurements of fluorescent polarization, a form of binding reporter, as detected with fluorescence polarization signals by Fluorescence Polarization technology.Data from the assay component NVS_NR_hPPARg was analyzed into 1 assay endpoint. This assay endpoint, NVS_NR_hPPARg, was analyzed in the positive analysis fitting direction relative to DMSO as the negative control and baseline of activity. Using a type of binding reporter, loss-of-signal activity can be used to understand changes in the binding as they relate to the gene PPARG. Furthermore, this assay endpoint can be referred to as a primary readout, because the performed assay has only produced 1 assay endpoint. To generalize the intended target to other relatable targets, this assay endpoint is annotated to the nuclear receptor intended target family, where the subfamily is non-steroidal.
Binding assays used specific radioligands (tritiated, iodinated) with non-radioactive competitive displacement ligands in agonist or antagonist protocols (as indicated) and various reference compounds and inhibitors to titrate specific binding to receptors and transporters. Most enzyme assays (CYPs, kinases, phosphatases, proteases, HDACs) used recombinant protein and specific substrates (fluorescence mostly, some colorimetric and radioactive) and inhibitors, followed by a biochemical separation of substrate and product. All assays for the biochemical HTS were initially run in duplicate at a single concentration (10 uM for CYP450 assays and 25 uM for all others). […] Each assay was run with positive and negative controls, and concurrent controls on every plate. The follow-up (secondary) screen tested active chemical-pairs in concentration series, as well as a few additional assays not tested in the primary screen, some selected negative inactives, and several cases re-run in the concentration series for confirmatory purposes.

Row | Structure (SMILES) | outcome | AC50
1 | CCNS(=O)(=O)C(F)(F)C(F)(F)C(F)(F)C(F)(F)C(F)(F)C(F)(F)C(F)(F)C(F)(F)F | inactive | –
2 | C[C@]12C=CC3=C4CCC(=O)C=C4CC[C@H]3[C@@H]1CC[C@@H]2O | inactive | 41.5 µM (active)
3 | CCCCCCCCn1sccc1=O | – | 0.693 µM (active)
4 | Nc1ccc(Oc2ccc(N)cc2)cc1 | inactive | –
5 | CCOC(=O)[C@]1(c2ccccc2)Oc2ccccc2[C@@H]1N | inactive | –
6 | c1ccc(N=Nc2ccccc2)cc1 | inactive | –
7 | O=C(Oc1ccc(Br)cc1)N1CCN2CCC1CC2 | inactive | –
8 | CS(=O)(=O)NC(=O)c1cc(Oc2ccc(C(F)(F)F)cc2Cl)ccc1[N+](=O)[O-] | inactive | –
9 | CC(C)(O)c1cnn2c(-c3ccc(F)c(-c4c(F)cccc4C#N)c3)cnc2n1 | inactive | –
10 | Nc1ccc(Cl)cc1N | inactive | –
11 | Cc1cc(N=Nc2ccccc2C)ccc1N | inactive | –
12 | Cc1cccc(N)c1N | – | 0.00229 µM (active)
13 | CC(C)COC(=O)c1ccccc1C(=O)OCC(C)C | inactive | –
14 | Cn1cc(-c2ccccc2)c(=O)c(-c2cccc(C(F)(F)F)c2)c1 | inactive | –
15 | Nc1ccc(N=Nc2ccccc2)cc1 | inactive | –
16 | CN(C)c1ccc(C(=O)c2ccc(N(C)C)cc2)cc1 | – | 25 µM (active)
17 | O=[N+]([O-])C(Br)(CO)CO | inactive | –
18 | CC(C)(C)OOC(=O)c1ccccc1 | inactive | –
19 | CCCCOC(=O)c1ccccc1C(=O)OCc1ccccc1 | inactive | –
20 | O=C(Nc1ccccc1)c1ccccc1I | inactive | –
